Assay results reported in paper PMC4336329 (PLoS ONE, 2015).
The whole screen tested about 310,000 compounds, of which about 14,000 (4.5%) showed an effect of 50% or more. Effects have a minus sign here. Only a selection was taken, and strong results are over-represented in it overall.

molecular target: human ether-à-go-go-related gene (hERG) potassium channel (human, UniProt Q12809); experiment: primary screen, population patch clamp on CHO cells stably expressing hERG; higher = less effect of the substance
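Further: peak tail current of the secondary pulse compared with the same well before compound.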

Sequence of human ether-à-go-go-related gene (hERG) potassium channel (Q12809 whole entry, looked up): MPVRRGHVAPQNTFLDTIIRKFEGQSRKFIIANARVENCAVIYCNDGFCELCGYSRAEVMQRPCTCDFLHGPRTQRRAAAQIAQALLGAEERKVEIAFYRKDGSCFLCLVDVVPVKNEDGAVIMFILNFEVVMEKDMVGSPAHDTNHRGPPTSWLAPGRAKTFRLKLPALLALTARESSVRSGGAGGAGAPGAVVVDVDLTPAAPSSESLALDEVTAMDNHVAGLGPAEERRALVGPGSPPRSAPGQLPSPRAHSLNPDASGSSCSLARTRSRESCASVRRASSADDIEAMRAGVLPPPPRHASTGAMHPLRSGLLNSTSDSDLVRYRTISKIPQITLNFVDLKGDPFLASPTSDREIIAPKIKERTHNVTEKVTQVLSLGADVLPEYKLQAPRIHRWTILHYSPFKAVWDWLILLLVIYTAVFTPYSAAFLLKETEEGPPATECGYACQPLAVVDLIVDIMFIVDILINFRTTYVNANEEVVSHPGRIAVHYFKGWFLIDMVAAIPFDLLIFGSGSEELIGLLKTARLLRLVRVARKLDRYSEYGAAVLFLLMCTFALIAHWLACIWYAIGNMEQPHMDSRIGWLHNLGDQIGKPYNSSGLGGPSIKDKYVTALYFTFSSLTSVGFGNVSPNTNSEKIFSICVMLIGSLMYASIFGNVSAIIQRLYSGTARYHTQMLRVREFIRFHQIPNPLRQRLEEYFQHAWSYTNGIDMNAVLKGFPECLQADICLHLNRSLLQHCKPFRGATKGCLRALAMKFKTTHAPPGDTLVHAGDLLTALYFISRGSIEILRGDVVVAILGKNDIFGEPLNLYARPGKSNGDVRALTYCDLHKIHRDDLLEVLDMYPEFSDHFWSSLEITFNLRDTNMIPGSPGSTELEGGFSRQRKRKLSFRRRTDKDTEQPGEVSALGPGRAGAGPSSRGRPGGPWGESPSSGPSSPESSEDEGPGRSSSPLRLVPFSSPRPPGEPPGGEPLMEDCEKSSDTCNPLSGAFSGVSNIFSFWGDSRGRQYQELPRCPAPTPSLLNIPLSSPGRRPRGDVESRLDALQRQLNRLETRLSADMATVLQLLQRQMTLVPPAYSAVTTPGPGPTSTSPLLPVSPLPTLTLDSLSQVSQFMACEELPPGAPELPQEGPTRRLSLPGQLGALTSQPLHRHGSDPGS

Row | Compound | hERG current change (%, negative = inhibition) at 10uM [%]
1 | COc1ccc(C)cc1NC(=O)C(Sc1nnc2ccccn12)c1ccccc1 (stereo not drawn) | -67.7
2 | CCN(CC(=O)Nc1cc(Cl)ccc1C)C(=O)CCc1nc2ccccc2c(=O)[nH]1 | -67.3
3 | c1cnc2c(SCc3ccc(-c4nnco4)cc3)cccc2c1 | 1.45
4 | CCc1nc2c(c(=O)c3ccccc3n2C)c(=O)n1CCc1ccc(OC)cc1 | -74.9
5 | CCNC(=S)N/N=C(\C)c1cccc([N+](=O)[O-])c1 | -45.9
6 | CC(C)c1ccccc1OCCCCCN1CCOCC1 | -13.5
7 | O=C(COc1cc(F)ccc1[N+](=O)[O-])Nc1ccc2c(c1)OCO2 | 1.25
8 | O=C(c1cc(COc2ccc(F)cc2Cl)on1)N(CCO)Cc1cccs1 | -31.6
9 | O=C(NCCN1CCOCC1)/C(=C\c1ccccc1F)NC(=O)c1ccccc1 | -26.5
10 | CC(C)CC12CN3CCN(CC(C3)C1O)C2 (stereo not drawn) | -1.15
11 | COc1cccc(NC(=O)CSc2nc3ccccc3c(=O)n2CCCC(=O)N2CCCC2)c1 | -67.3
12 | O=S(=O)(c1ccccc1)c1cnn(-c2ccccc2)c1-c1ccc(F)cc1 | -0.19
13 | CCN1CCN(c2cc(C)c3cc(NC(=O)CCC(=O)Nc4ccc(OC)c(OC)c4)ccc3n2)CC1 | 4.85
14 | COc1ccc(CCN(C)C/C=C/c2ccccc2[N+](=O)[O-])cc1OC | -70.8
15 | COCCSc1ccccc1C(=O)Nc1ccc([N+](=O)[O-])cc1OC | -39.9
16 | CC(CCc1ccccc1)NCc1cccc2ccccc12.O=C(O)C(=O)O (stereo not drawn) | -60.9
17 | COc1ccc(OC)c(N(CC(=O)Nc2cccnc2)S(=O)(=O)c2ccc(OC)c(OC)c2)c1 | -17.9
18 | COC(=O)C1=C(C)Nc2c(c(=O)n(C)c(=O)n2C)C1c1cccnc1 (stereo not drawn) | -2.61
19 | COc1ccc(NC(=O)N2CCC(Cc3ccccc3)CC2)cc1 | -3.45
20 | CC(C)CCn1cnc2c(cnn2-c2ccc(F)cc2)c1=O | -3.95
21 | CC(NC1CCN(Cc2ccccc2)CC1)c1ccc(F)cc1 (stereo not drawn) | 3.46
22 | Cn1ncc(C#N)c1NC(=O)C1CC(c2ccc(Cl)c(Cl)c2)=NO1 (stereo not drawn) | -9.94

Row | Compound | hERG current change (%, negative = inhibition) at 10uM [%]
23 | Cc1ccsc1C(=O)C1CCCN(Cc2cnn(C(C)C)c2)C1 (stereo not drawn) | -56.4
24 | COc1ccccc1N1CCN(Cc2c[nH]c3ccccc23)CC1 | -55.8
25 | Cc1ccc2sc(N3CCN(C(=O)c4ccc([N+](=O)[O-])o4)CC3)nc2c1C | 3.89
26 | COc1cc(OC)cc(-c2sc3ccc(OC)cc3c2C#CCCO)c1 | 10.5
27 | CN(C)C(=O)CCC(=O)N1CCCCC1C(=O)Nc1ccc(Oc2ccccc2F)cc1 (stereo not drawn) | -43.9
28 | O=C(O)C(=O)O.OCCN1CCN(c2cc(-c3ccccc3)c3ccccc3n2)CC1 | -63.3
29 | CC(C)(C)C(=O)N1CCN(c2ncnc3scc(-c4ccccc4)c23)CC1 | -30
30 | COc1ccc(NC(=O)c2ccc(-c3nn(C)c(=O)c4ccccc34)cc2)cc1C(N)=O | 6.4
31 | CC(=O)C(Cc1ccccc1)NC(=O)CN1CCN(Cc2ccccc2)CC1 (stereo not drawn) | -5.57
32 | Cc1ccc2nc3c(cc(C(=O)NCCc4ccccc4)c(=N)n3CCN3CCOCC3)c(=O)n2c1 | -76.7
33 | COC(=O)C1=CN(CCCN2CCCC2=O)C=C(C(=O)OC)C1c1cccs1 | -25.1
34 | CCC(c1nnnn1Cc1ccc(F)cc1)N(CCCO)Cc1cc2cc3c(cc2[nH]c1=O)OCO3 (stereo not drawn) | -17.5
35 | CCN(CC)C(=O)COc1ccc(/C(C)=N/NC(=O)c2ccccc2Br)cc1 | 8.89
36 | Nc1nc(CSCCO)nc(Nc2ccccc2)n1 | 9.39
37 | O=C(c1ccc(Cl)cc1)N1CCN(c2cc(=O)[nH]nc2-c2ccccc2)CC1 | -58.3
38 | O=C(CN1C(=O)NC2(CCCCC2)C1=O)Nc1cc(C(F)(F)F)ccc1N1CCCCC1 | -1.7
39 | Cc1ccc(C(C)C)c(OCC(=O)NCC(c2cccs2)N2CCOCC2)c1 (stereo not drawn) | -48.1
40 | CCc1ccccc1S(=O)(=O)Cc1ccc(C(=O)NCc2cccs2)o1 | -22.5
41 | CC(C)(CC(=O)OCC(=O)Nc1ccccc1F)CC1=NS(=O)(=O)c2ccccc2N1 | 0.85
42 | Cc1ccn2cc(CNC(=O)c3ccc(Br)o3)nc2c1 | -38.6
43 | Cn1nc(C(=O)NCC2CCCO2)c2ccccc2c1=O (stereo not drawn) | -3
44 | Cc1cc(Nc2ccccc2C(=O)O)n(-c2ccc([N+](=O)[O-])cc2)n1 | 4.19

Row | Compound | hERG current change (%, negative = inhibition) at 10uM [%]
45 | CCc1ccc(Nc2n[n+](-c3ccccc3)c(-c3ccc(OCc4ccccc4)cc3)s2)cc1.[Cl-] | -45.2
46 | COc1ccc(CCN2CN(S(=O)(=O)c3ccccc3)c3nc4ccccc4nc32)cc1OC | -0.784
47 | CCn1c(SCC(=O)Nc2ccc3c(c2)OCCO3)nnc1-c1ccco1 | -25.9
48 | COc1ccc(N2CCN(CC(=O)NCc3ccc(Cl)cc3)CC2)cc1 | -55.7
49 | Cc1ccc2[nH]c3c(c2c1)CCNC3=O | 4.86
50 | COc1ccc(C(=O)C2CCCN(Cc3cccc4c3OCO4)C2)cc1OC (stereo not drawn) | -73.8
51 | Cc1ccc(SCc2ccc(C(=O)NCc3cccnc3)cc2)cc1 | 3.85
52 | CCOc1ccc(OCc2ccc(C(=O)N3CCc4ccccc4C3)o2)cc1 | -10.4
53 | COc1ccc(N2CCN(CC(=O)NC(C)c3ccccc3)CC2)cc1 (stereo not drawn) | 20.6
54 | COc1ccc(-c2cc(C(=O)N3CCN(c4ccccc4)CC3)c3ccccc3n2)cc1 | 5.37
55 | COCCCN(CC(=O)O)S(=O)(=O)c1cccc(Cl)c1 | 16.3
56 | O=C(NCC1CC1)c1ccccc1Cl | 11.6
57 | COc1ccc(OC)c(C(=O)c2coc3ccc(O)c(CN4CCOCC4)c23)c1 | -39.7
58 | CCN1CCN(C(CNS(=O)(=O)c2ccc(OC)cc2)c2cccnc2)CC1 (stereo not drawn) | -45.4
59 | O=C(N/N=C/c1ccccn1)c1cc(Br)ccc1O | -54.9
60 | COc1ccc(/C=C(/NC(=O)c2ccccc2)C(=O)NCCCn2ccnc2)cc1OC | 19
61 | COC(=O)Cc1c(O)ccn(CCc2ccccc2)c1=O | 51.2
62 | Cc1cc(C)nc(SCc2ccc(C(=O)N/N=C/c3ccc(C(=O)O)cc3)cc2)n1 | 28.6
63 | NC(=O)N/N=C/c1ccc(-c2cccc(C(F)(F)F)c2)o1 | -4.87
64 | CC1CCN(C(=O)COC(=O)c2cc([N+](=O)[O-])ccc2N2CCOCC2)CC1 | -15
65 | O=C(NNC(=O)c1ccc(-n2cncn2)c([N+](=O)[O-])c1)c1ccc(Cl)cc1 | -9.94
66 | Cc1ccn2c(CNC(C)c3cn(C)nc3C)c(C(=O)N3CCCCCC3)nc2c1 (stereo not drawn) | 0.193

Row | Compound | hERG current change (%, negative = inhibition) at 10uM [%]
67 | CC(=O)N(C)c1ccc(N2CCOCC2)c2c1C(=O)c1ccccc1C2=O | -0.974
68 | CCCCN(C)Cc1c(C)[nH]c2ccc(OCC)cc2c1=O | -39.9
69 | Cc1cccc2sc(N3CCN(C(=O)C4COc5ccccc5O4)CC3)nc12 (stereo not drawn) | -31.3
70 | CCN(CC)S(=O)(=O)c1ccc(S(=O)(=O)N2CCC(C(=O)NC3CCN(Cc4ccccc4)CC3)CC2)cc1 | 14.8
71 | COC(=O)c1ccc(CSc2nnc(NC(=O)C3CCCO3)s2)cc1 (stereo not drawn) | -23.5
72 | O=C(c1cccc([N+](=O)[O-])c1)N1CCN(c2ccc(Cl)cc2)CC1 | -41.1
73 | CCCN1CCC(N2CCN(c3cccc(C(F)(F)F)c3)CC2)CC1 | -75.3
74 | COc1ccc(C2=NS(=O)(=O)N(C)C(C(=O)Nc3ccc(F)cc3F)=C2)cc1 | 10.1
75 | O=C(NCCC1=CCCCC1)C1CCC(=O)N(Cc2ccc(Cl)cc2)C1 (stereo not drawn) | -2.34
76 | CCCCCCc1cc2cc(C(=O)NCc3ccccc3)c(=N)oc2cc1O | 5.76
77 | CN(C(=O)/C=C/c1ccc2c(c1)OCO2)c1ccccc1 | -4.59
78 | Cc1cccc(C)c1NC(=O)COC(=O)c1ccccc1O | 1.57
79 | Cc1ccc(S(=O)(=O)N2CCN(CC(=O)Nc3ccc(N4CCOCC4)cc3)CC2)cc1C | -11.5
80 | CCN(/C(N)=N/c1nc(C)cc(C)n1)c1ccccc1 | -6.01
81 | Clc1ccc(-c2cnc3ccccc3n2)cc1 | 9.07
82 | COc1cc([N+](=O)[O-])ccc1NC(=O)Cc1ccc(F)cc1 | 0.277
83 | CCCc1nc2c(C)ccc(C)c2c(N)c1CC | -62.5
84 | Cc1ccc(NC2=C(Cl)C(=O)OC2OC(=O)c2ccco2)cc1 (stereo not drawn) | -42.2
85 | CSc1cccc(NC(=O)COC(=O)C2CCN(S(=O)(=O)c3ccccc3)CC2)c1 | 4.09
86 | O=C(COc1ccc(S(=O)(=O)N2CCOCC2)cc1)N1CCOCC1 | 10.6
87 | Cc1ccc(S(=O)(=O)N/N=C/c2cccs2)cc1 | 9.65
